# Laboratory results from PubChem BioAssay (Tox21).
# Inconclusive results are not listed. Unmarked numbers belong to inactive results. The call rests on the fitted dose curve; in most records, active means well fitted cell-killing curve with a large enough effect in the repeat runs; inconclusive means weak or mixed curves, or effect the other way; inactive means flat fitted curve, though single readings scatter.
# Assay: qHTS assay to identify small molecule that activate the aryl hydrocarbon receptor (AhR) signaling pathway - cell viability counter screen (AID 743086); further: nearly all actives have a fitted effect of over 45% in size
# Conditions: HepG2-AhR-luc viability, CellTiter-Fluor, 24 h; series mostly up to 70.3 µM; viability change, negative = cytotoxic: at the top concentration
# Method in brief: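 Cytotoxicity counter screen: CellTiter-Fluor signal (30 min, 37 C) in 4000 HepG2 cells/well carrying the DRE-luciferase reporter, following 24 h compound exposure at 37 C.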
# On the % scale 0 is the no-effect control and ±100 the full control effect.
row,Structure (SMILES),"viability change, negative = cytotoxic"
1,CN=C(NC)NCc1ccccc1,0%
2,C[C@@H]1C/C=C/C=C/C=C/C=C/[C@H](O[C@@H]2O[C@H](C)[C@@H](O)[C@H](N)[C@@H]2O)C[C@@H]2O[C@](O)(C[C@@H](O)C[C@H]3O[C@@H]3/C=C/C(=O)O1)C[C@H](O)[C@H]2C(=O)O,-4.01%
3,CCCCOC(=O)C(=O)Nc1cccc(-c2nn[nH]n2)c1,-0.544%
4,CC[C@H](CC[C@@H](C)[C@H]1CC[C@H]2[C@@H]3CC=C4C[C@@H](O)CC[C@]4(C)[C@H]3CC[C@]12C)C(C)C,12.8%
5,COC(=O)CCC(=O)CN,9.39%
6,CC(=O)N[C@@H](CC(=O)N[C@@H](CCC(=O)O)C(=O)O)C(=O)O,1.94%
7,CCOC(=O)[C@H](CCc1ccccc1)N[C@H]1CCCN2CCC[C@@H](C(=O)O)N2C1=O,-0.438%
8,O=[N+]([O-])c1ccc(Oc2ccc(N=C=S)cc2)cc1,-0.839%
9,C=C1c2c(Cl)ccc(O)c2C(O)=C2C(=O)[C@]3(O)C(O)=C(C(N)=O)C(=O)[C@@H](N(C)C)[C@@H]3[C@@H](O)[C@H]12,-16.9% [at 32.5 µM]
10,O=C(O)c1cccc(/C=C2/C[C@@H]3[C@@H](/C=C/[C@@H](O)C4CCCCC4)[C@H](O)C[C@@H]3O2)c1,13.3%
11,CC(=O)O[C@H]1CC[C@@]2(C)C(=CC[C@H]3[C@@H]4CC[C@H](C(C)=O)[C@@]4(C)CC[C@@H]32)C1,23.9%
12,NNc1nnc(Cc2ccncc2)c2ccccc12,1.59%
13,CS(=O)(=O)NC(=O)CCC/C=C\C[C@H]1C(=O)C[C@@H](O)[C@@H]1/C=C/[C@H](O)COc1ccccc1,15.9%
